Bioassay records: PubChem BioAssay, Sanford-Burnham Center for Chemical Genomics
TIM10 inh: inhibits growth of TIM10 yeast strain | S. cerevisiae TIM10 strain growth, BacTiter-Glo luminescence, 24 h | AID 463195 | hit rate 1.4% among 330,000 | inhibition, % at 10 µM;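 active = inhibition of 40% or more at the single tested concentration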;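 note: wild-type TIM10 isogenic control strain grown at permissive 25 °C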
NALP1 yeast inh: inhibitors of NALP1 inflammasome in yeast | AID 2071 | inhibition, % at 10 µM | hit rate 0.61% among 280,000 | S. cerevisiae NALP1/ASC/caspase-1 growth, X-gal OD620, 72 h; in the data active = inhibition mostly above about 24%, no sharp cut-off; inactive = mostly below about 32%
NALP3 yeast inh: inhibitors of NALP3 inflammasome in yeast | inhibition, % at 10 µM | hit rate 0.39% among 330,000 | AID 2825 | Yeast reconstituted NLRP3/ASC/caspase-1, beta-gal luminescence, 24 h;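 active = inhibition of 50% or more; inactive = inhibition below 50%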
tim23-1 inh: tim23-1 yeast growth inhibition | S. cerevisiae tim23-1 growth, BacTiter-Glo luminescence, 24 h | inhibition, % at 20 µM | hit rate 1.3% among 330,000 | AID 463212;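 active = growth inhibition of the mutant yeast at or above 50%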;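 note: temperature-sensitive mutant grown at 25 °C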
tim10-1 inh: tim10-1 yeast growth inhibition | S. cerevisiae tim10-1 ts strain growth, BacTiter-Glo, 24 h | AID 463190 | inhibition, % at 20 µM | hit rate 2.2% among 330,000;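 active = inhibition of at least 40%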;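 note: mutant grown at 25 °C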
tim10-1 conf: confirmation of tim10-1 mutant yeast growth inhibitors; shares compounds with tim10-1 inh; S. cerevisiae tim10-1 ts strain growth, BacTiter-Glo, 24 h; inhibition, % at 20 µM; hit rate 56% among 7,400;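 active = inhibition of yeast growth at or above a set limit in either of two repeat tests at 20 µM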;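 note: tim10-1 mutant grown at permissive 25 °C to find synthetic lethal compounds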
A number is an active result; - = inactive; . = no result shown. Shown are actives, neighbours in structure and some others; about 4.1% of the full set was active somewhere.

SMILES	TIM10 inh	NALP1 yeast inh	NALP3 yeast inh	tim23-1 inh	tim10-1 inh	tim10-1 conf
CCOC(=O)CSc1ccc2ccccc2n1	-	-	-	-	-	.
Clc1ccc2[nH]c3c(N4CCC5(CC4)OCCO5)ncnc3c2c1	-	-	-	-	-	.
COCCn1c(SCC(=O)Nc2ccc(OC)c(S(N)(=O)=O)c2)nc2ccccc2c1=O	-	.	-	-	-	.
Cc1cc(C)c(C#N)c(Cl)n1	-	.	-	-	-	.
Cc1cc(Cl)ccc1N=C1N=C(N)c2ccccc21	-	-	-	-	-	.
COc1cc(OC)cc(-c2nc3ccccc3c(=O)o2)c1	-	-	-	-	-	.
Cc1ccc(CC(=O)Nc2nc3ccccc3s2)cc1	-	-	-	-	44	-
CC1CCc2c(sc(N)c2C(N)=O)C1 (stereo unspecified)	-	.	-	-	41	-
CCn1cc(Br)c(C(=O)Nc2ccc(C(=O)OC(C)C)cc2)n1	-	-	-	-	41	34
CCOc1ccccc1C=Nc1ccccc1C(=O)Nc1ccccc1	-	-	-	-	46	-
O=C(Cc1ccccc1F)c1ccc(O)cc1O	-	-	-	-	43	31
CCCn1c(=O)c(C(=O)OCC)c(O)c2cc(Br)ccc21	-	-	-	-	-	.
Nc1ccc(SC(F)(F)F)cc1C(=O)c1ccccc1	-	-	-	-	50	-
O=C(CSC(=S)N1CCCCC1)N1N=CCC1c1ccccc1 (stereo unspecified)	-	-	-	-	41	32
O=C(C1CCCN(S(=O)(=O)c2cccc3nsnc23)C1)N1CCc2ccccc21 (stereo unspecified)	-	-	-	-	41	37
CCOC(=O)C1(Cc2cccc(F)c2)CCN(CC(O)CO)CC1 (stereo unspecified)	-	.	-	-	-	.
Cc1ccc(N2CSC3=C(C#N)C(c4cccs4)CC(=O)N3C2)cc1 (stereo unspecified)	-	-	-	-	40	-
Brc1cccc(C2Nc3cccc4cccc(c34)N2)c1	-	.	-	-	-	.
CC(C)(C)C(=O)N1CCN(c2nc3ccccc3s2)CC1	-	-	-	-	46.9	-
CC(Sc1nnc(C2CC2)n1C1CC1)C(=O)NC1(C#N)CCCCC1 (stereo unspecified)	-	.	-	-	-	.
COCCN(C(=S)Nc1ccc(OC)cc1)C(C)c1cccs1 (stereo unspecified)	-	-	-	-	40.9	-
COc1ccc(N2CCN(CCCNC(=O)CN3C(=O)COc4ccccc43)CC2)cc1	-	-	-	-	-	.
Cc1ccc(C(=O)O/N=C2\CCSc3ccc(C)cc32)cc1	-	.	-	-	40	33
CN1CCCN(C(c2ccccc2)c2ccc(Cl)cc2)CC1 (stereo unspecified)	-	-	-	-	50	34
N#Cc1ccc(CN2CCN(C(=O)CCNS(=O)(=O)c3ccc(F)c(Cl)c3)CC2)cc1	-	.	-	-	-	.
SMILES	TIM10 inh	NALP1 yeast inh	NALP3 yeast inh	tim23-1 inh	tim10-1 inh	tim10-1 conf
FC(F)(F)c1ccc(N2CCOCC2)c(Nc2nc3ccccc3n3cnnc23)c1	-	-	-	-	54	59
COc1ccc(-c2ccccc2[C@H]2[C@@H]3C=CC[C@@H](C)[C@@H]3C(=O)N2Cc2ccccc2)cc1	-	.	.	-	-	.
COc1cccc2sc3ccc(C#CC4(O)CCCCC4)cc3c(=O)c12	-	-	-	-	41	-
COc1cccc(CN2CCNC(=O)C2CC(=O)NCCn2ccc3ccccc32)c1OC (stereo unspecified)	-	-	-	-	-	.
COc1ccccc1N1C(=O)CC(Sc2n[nH]c(-c3cccc(C)c3)n2)C1=O (stereo unspecified)	-	73	-	-	47	36
COc1cccc(-c2nc3ccccc3c(=O)o2)c1	-	-	-	-	48.4	42.0
O=C(NCc1cccc(Cl)c1)c1cnn2c1NC(c1ccco1)CC2C(F)(F)F (stereo unspecified)	-	-	-	-	-	.
CC1CCN(S(=O)(=O)c2nnc(NC(=O)c3ccccc3Br)s2)CC1	-	-	-	-	-	.
COc1ccc(OC)c(NC(=O)C2COc3ccccc3O2)c1 (stereo unspecified)	-	-	-	-	-	.
Cn1c(COc2ccc(F)cc2)nc2ccccc21	-	-	-	-	-	.
O=C(Nc1nc(-c2ccc3c(c2)OCCO3)cs1)C1CCCC1	-	-	-	-	-	.
CC(=O)Nc1ccc(NS(=O)(=O)c2ccc3c(c2)oc(=O)n3C)cc1	-	-	-	-	-	.
